Among the data in PubChem BioAssay AID652054 (National Center for Advancing Translational Sciences (NCATS), 2013) are max response, negative = inhibition values, retold here.

The whole screen tested about 360,000 compounds, of which about 9,100 (2.5%) were called active. Not shown: some 4% with an inconclusive outcome. Cut-off read from the data, not from the text of the source: active = max response below about -50%; inconclusive = no clear call, values can overlap the other calls; inactive = above that. The entries come from a sample that favours actives as a whole.
% is set by controls: 0 for no effect and ±100 for the full control effect.

Chain of D(3) dopamine receptor (Homo sapiens) (P35462 whole entry, looked up): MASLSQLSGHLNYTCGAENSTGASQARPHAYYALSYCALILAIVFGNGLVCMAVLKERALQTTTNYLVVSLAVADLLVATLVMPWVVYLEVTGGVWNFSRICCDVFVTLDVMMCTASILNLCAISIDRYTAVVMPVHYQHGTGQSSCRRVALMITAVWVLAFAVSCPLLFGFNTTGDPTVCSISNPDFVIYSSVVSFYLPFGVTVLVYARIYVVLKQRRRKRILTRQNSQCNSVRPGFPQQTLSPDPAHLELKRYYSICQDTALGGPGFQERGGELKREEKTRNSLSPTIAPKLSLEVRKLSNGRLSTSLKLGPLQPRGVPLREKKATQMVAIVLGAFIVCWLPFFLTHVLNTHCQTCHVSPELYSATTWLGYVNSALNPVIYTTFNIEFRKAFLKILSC

This assay addresses D(3) dopamine receptor (Homo sapiens) (UniProt P35462). Description: qHTS of D3 Dopamine Receptor Antagonist: qHTS. Conditions: D3R cells, DiscoveRx beta-arrestin luminescence, antagonist mode; active compounds read low. The gist of the method: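 Cells expressing the human receptor were seeded at 1500 cells/well, incubated overnight at 37 degrees C in 5% CO2, then exposed to library compounds with dopamine controls for 90 minutes at 37 degrees C before luminescent detection.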
Turning to `CCCCN1C[C@H](c2ccc(Br)cc2)[C@@H](CC(=O)Nc2ccc(Br)cc2)C1=O`, the max response, negative = inhibition was 24.8% (inactive).

With `CC1Cc2[nH][nH]c(=O)c2C(C2CC2)O1` (stereo unspecified), the max response, negative = inhibition is 2.81% (inactive).

As to `OC(c1ccccc1)c1nc(-c2cnc3ccccc3c2)cs1` (stereo unspecified), the max response, negative = inhibition is 4.32% (inactive).

For `CCC(=O)N1CCC(C)(C(=O)Nc2cc(OC)c(OC)c(OC)c2)C1` (stereo unspecified), the max response, negative = inhibition is 16.4% (inactive).

In the case of `CCOC(=O)c1cnc(-n2nc(C)cc2C)nc1NNc1cc(C)nc(-c2ccccc2)n1`, the max response, negative = inhibition is -53.4% (active).

Consider `CC(OC(=O)c1cccc(S(=O)(=O)N2CCOCC2)c1)C(=O)NCC1CCCCC1` (stereo unspecified), for which the max response, negative = inhibition was -12.6% (inactive).

For `O=CNc1cc(-c2ccc(C(=O)N3CCOCC3)cc2)cn2c(-c3ccc(F)cc3)cnc12`, the max response, negative = inhibition was -24.2% (inactive).

For `Oc1ccccc1/C=N/n1c(-c2cccs2)n[nH]c1=S`, the max response, negative = inhibition was -79.6% (active).

For the compound `CC1CN(C(=O)CCC(=O)NCc2cccnc2)c2ccccc2O1` (stereo unspecified), the max response, negative = inhibition is -17.6% (inactive).

As to `COc1ccc(N2c3ccccc3CN(Cc3ccccc3)[C@@H](C)[C@H]2Cc2ccc(-c3ccccc3)cc2)cc1`, the max response, negative = inhibition is 9.42% (inactive).

With `CC(C)c1cccc(C(C)C)c1Nc1cn[nH]c1`, the max response, negative = inhibition is 157% (inactive).

`O=c1[nH]c2ccccc2n1C1CCN(CCOc2ccccc2)CC1`: the max response, negative = inhibition is -110% (active).

With `CC(C)CNC(=O)COC(=O)/C=C/c1ccccc1[N+](=O)[O-]`, the max response, negative = inhibition was -8.96% (inactive).

On to `CC(NC(=O)c1cccc(S(=O)(=O)N2CCc3ccccc3C2)c1)c1ccco1` (stereo unspecified), for which the max response, negative = inhibition is 4.52% (inactive).

For `Cc1ccccc1S(=O)(=O)NC(=O)C1(C)CCN1C(=O)C1(c2ccc(Cl)cc2)CC1` (stereo unspecified), the max response, negative = inhibition is 4.07% (inactive).

For `CCOP(=O)(OCC)C(Cc1ccccc1)N=C(c1ccccc1)c1ccccc1` (stereo unspecified), the max response, negative = inhibition was -6.96% (inactive).

Take `COc1nc(NC2CCCCC2)nc(N2CCCCCC2)n1`: the max response, negative = inhibition was -62.8% (active).

In the case of `CCOc1cc(/C=N/NC(=O)c2c(C)nc3ccc(Cl)cn23)ccc1O`, the max response, negative = inhibition is -5.49% (inactive).

For the compound `Cn1cc(Cl)c(C(=O)NNC(=S)Nc2cccc(Cl)c2)n1`, the max response, negative = inhibition is -24.3% (inactive).

With `COC(=O)c1ccc2nc(-c3cccc(Br)c3)c(Cc3ccc(OC)cc3C)n2c1`, the max response, negative = inhibition is -25.6% (inactive).

As to `CN(Cc1ccccc1)Cc1ccccc1F`, the max response, negative = inhibition is -76.7% (active).

Turning to `CC(=O)Nc1ccc(CNc2nc(NCCN(C)C)nc3cc(-c4ccccc4)sc23)cc1`, the max response, negative = inhibition was -24.6% (inactive).

Take `OC(c1ccc(Cl)cc1)c1ncc(-c2ccc(Cl)cc2)[nH]1` (stereo unspecified): the max response, negative = inhibition was 21.5% (inactive).

In the case of `CCN1C(=S)N[C@@H](CCc2ccccc2)[C@H](C(=O)OC)[C@H]1C`, the max response, negative = inhibition is -63% (active).

With `O=C(Nc1ccc(Cl)cc1)C1Cc2c(-c3ccc4c(c3)OCO4)ccnc2O1` (stereo unspecified), the max response, negative = inhibition is -10.5% (inactive).

On to `CC1(C(=O)Nc2ccccc2Br)CCN1C(=O)CC1CC1` (stereo unspecified), for which the max response, negative = inhibition was 27.1% (inactive).
